According to PubChem BioAssay (NCATS):
Inconclusive results are not listed. Active and inactive are the calls of the source. Unless noted, calls come from the whole dose curve; as a rule, active = well fitted curve in either direction with a large enough effect (not every such curve was filed as active); inconclusive = small, poorly fitted or top-dose-only effect, or another doubt; inactive = flat fitted curve, though single readings scatter.

These compounds were tested against Mitogen-activated protein kinase 10 (Mus musculus) (UniProt Q61831) (assay: JNK3 AlphaScreen Assay (AID 530;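 note: kinase came from lysate of stimulated human HepG2 cells; signal reports phosphorylation of biotinylated GST-cJun 1-79 at Ser73 with 10 µM ATP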)). Settings: JNK3 lysate, c-Jun phosphorylation; series mostly up to 57.1 µM.
Procedure, shortened: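 Inhibitors reduce antibody binding to phosphorylated biotin-cJun, lowering AlphaScreen luminescence. Lysates from HepG2 cells pre-activated by IL-1beta plus TNF-alpha supplied JNK3; compounds were titrated.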

outcome, inactive:
Cc1ccccc1-c1cncnc1NCc1ccccc1
CN(C)C(=O)c1ccc(-c2cc(NCc3cccnc3)ncn2)cc1
Cc1noc(C)c1-c1cc(NCc2cccnc2)ncn1
CN(C)c1ncc2nc(-c3cc(F)cc(F)c3)c(=O)n(CCC#N)c2n1
c1nc(NC2CCNCC2)c2cc(-c3ccoc3)ccc2n1
Fc1ccc(Nc2ncncc2-c2ccccc2C(F)(F)F)cc1
COc1ccc(-c2nc3cnc(Oc4ccccc4)nc3n(CCC#N)c2=O)cc1
COc1ccc(-n2c(=O)c(-c3ccc(F)cc3)nc3cnc(N4CCOCC4)nc32)cc1
Cc1noc(C)c1-c1nccc(N2CCOCC2)n1
COc1ccccc1CCn1c(=O)c(-c2cccc(F)c2)nc2cncnc21
COCCn1c(=O)cnc2cnc(Oc3ccc(OC)cc3)nc21
O=c1c(-c2ccc(F)cc2)nc2cnc(Oc3ccccc3)nc2n1C1CC1
COc1ccc(Oc2ncc3nc(C)c(=O)n(C[C@H]4CCCO4)c3n2)cc1
CCNc1ncc2nc(-c3cccs3)c(=O)n(C)c2n1
COCCNc1nc(-c2ccccc2Cl)nc2ccccc12
CN(C)c1ccc(-c2ccc3ncnc(N(C)C)c3c2)cc1
COCCn1c(=O)c(C)nc2cnc(N(C)C)nc21
COCCNc1ncnc2ccc(-c3cccc(NS(C)(=O)=O)c3)cc12
CC(=O)NCCNc1ncncc1-c1ccc(N(C)C)cc1
COc1ccc(Oc2ncc3nc(-c4ccc(OC)cc4)c(=O)n(C)c3n2)cc1
CN1CCN(c2ccnc(-c3ccoc3)n2)CC1
Cc1ccccc1-c1nccc(NCc2cccs2)n1
Cc1cccc(CNc2cc(-c3c(C)noc3C)ncn2)c1
O=c1cnc2cnc(Oc3cccc(Cl)c3)nc2n1C[C@H]1CCCO1
CS(=O)(=O)Nc1cccc(-c2ccc3ncnc(NC4CC4)c3c2)c1
COc1ccc(-n2c(=O)cnc3cnc(N(C)C)nc32)cc1
COc1cccc(Nc2ncc3nc(C)c(=O)n(C4CC4)c3n2)c1
CC(=O)NCCNc1ncnc2ccc(-c3ccoc3)cc12
CNc1ncnc2ccc(-c3ccccc3CN(C)C)cc12
c1csc(CNc2ncnc3ccc(-c4ccoc4)cc23)c1
COCCn1c(=O)c(C)nc2cnc(Oc3ccc(OC)cc3)nc21
c1cncc(CNc2ncncc2-c2cccnc2)c1
CN(C)C(=O)c1ccc(-c2cc(Nc3ccccc3)ncn2)cc1
COCCNc1ncnc2ccc(-c3ccoc3)cc12
COc1cccc(Cn2c(=O)cnc3cncnc32)c1
CCNc1ncc2nc(-c3cn(C)c4ccccc34)c(=O)n(C)c2n1
COc1ccc(-c2nc3cnc(Oc4cccc(Cl)c4)nc3n(C3CC3)c2=O)cc1

What follows are compounds tested against 3',5'-cyclic-AMP phosphodiesterase 4B (Homo sapiens) (UniProt Q07343) (assay: qHTS Assay for Inhibitors of PDE-IV (AID 607; active = well fitted activation curve with a large enough effect in the main read-out, with a control signal flat, not every such curve was filed as active)). Settings: HEK293 ACTOne CNG channel cells, membrane potential fluorescence; series mostly up to 22.9 µM.
Procedure, shortened: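 The readout is membrane depolarisation from a cAMP-sensing CNG channel, detected with a potential dye at ex 535/em 590. Cells were HEK293-derived (endogenous PDE-IV) at 1000 cells/well, titrated up to 22.9 uM final.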

3',5'-cyclic-AMP phosphodiesterase 4B (Homo sapiens), sequence (Q07343 whole entry, looked up): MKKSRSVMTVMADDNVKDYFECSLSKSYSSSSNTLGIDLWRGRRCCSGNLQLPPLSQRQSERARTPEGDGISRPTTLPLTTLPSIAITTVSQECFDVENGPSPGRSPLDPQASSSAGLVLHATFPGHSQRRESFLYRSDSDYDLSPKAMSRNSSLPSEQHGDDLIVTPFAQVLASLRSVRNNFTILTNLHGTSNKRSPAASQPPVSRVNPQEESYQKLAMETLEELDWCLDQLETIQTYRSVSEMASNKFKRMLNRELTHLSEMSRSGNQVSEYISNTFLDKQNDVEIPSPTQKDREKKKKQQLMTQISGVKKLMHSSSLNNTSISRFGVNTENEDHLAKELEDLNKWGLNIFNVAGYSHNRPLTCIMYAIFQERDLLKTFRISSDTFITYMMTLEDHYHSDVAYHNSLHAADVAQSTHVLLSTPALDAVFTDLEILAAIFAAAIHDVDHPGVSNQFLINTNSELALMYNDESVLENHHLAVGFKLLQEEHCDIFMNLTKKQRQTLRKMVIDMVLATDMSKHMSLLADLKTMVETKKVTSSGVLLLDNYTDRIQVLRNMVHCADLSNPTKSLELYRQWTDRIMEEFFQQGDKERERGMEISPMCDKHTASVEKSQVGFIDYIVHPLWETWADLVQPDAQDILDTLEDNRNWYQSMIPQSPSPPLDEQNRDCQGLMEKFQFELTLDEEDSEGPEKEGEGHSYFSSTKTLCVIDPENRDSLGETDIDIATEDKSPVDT

Potency, inactive:
CN(C)C(=O)c1ccc(-c2cc(NCc3cccnc3)ncn2)cc1
Cc1noc(C)c1-c1cc(NCc2cccnc2)ncn1
CN(C)c1ncc2nc(-c3cc(F)cc(F)c3)c(=O)n(CCC#N)c2n1
c1nc(NC2CCNCC2)c2cc(-c3ccoc3)ccc2n1
COc1ccc(-c2nc3cnc(Oc4ccccc4)nc3n(CCC#N)c2=O)cc1
COc1ccc(-c2nc3cnc(N4CCN(C)CC4)nc3n(Cc3cccs3)c2=O)cc1
COc1ccc(-n2c(=O)c(-c3ccc(F)cc3)nc3cnc(N4CCOCC4)nc32)cc1
Cc1noc(C)c1-c1nccc(N2CCOCC2)n1
COCCn1c(=O)cnc2cnc(Oc3ccc(OC)cc3)nc21
O=c1c(-c2ccc(F)cc2)nc2cnc(Oc3ccccc3)nc2n1C1CC1
COc1ccc(Oc2ncc3nc(C)c(=O)n(C[C@H]4CCCO4)c3n2)cc1
CCNc1ncc2nc(-c3cccs3)c(=O)n(C)c2n1
CN(C)c1ccc(-c2ccc3ncnc(N(C)C)c3c2)cc1
COCCn1c(=O)c(C)nc2cnc(N(C)C)nc21
COCCNc1ncnc2ccc(-c3cccc(NS(C)(=O)=O)c3)cc12
CC(=O)NCCNc1ncncc1-c1ccc(N(C)C)cc1
CN1CCN(c2ncc3nc(-c4ccc(Cl)cc4)c(=O)n(-c4ccccc4)c3n2)CC1
CN1CCN(c2ccnc(-c3ccoc3)n2)CC1
Cc1ccccc1-c1nccc(NCc2cccs2)n1
Cc1cccc(CNc2cc(-c3c(C)noc3C)ncn2)c1
O=c1cnc2cnc(Oc3cccc(Cl)c3)nc2n1C[C@H]1CCCO1
CS(=O)(=O)Nc1cccc(-c2ccc3ncnc(NC4CC4)c3c2)c1
COc1ccc(-n2c(=O)cnc3cnc(N(C)C)nc32)cc1
COc1cccc(Nc2ncc3nc(C)c(=O)n(C4CC4)c3n2)c1
COc1ccc2[nH]cc(CCNc3ncnc4ccc(-c5cccnc5)cc34)c2c1
CC(=O)NCCNc1ncnc2ccc(-c3ccoc3)cc12
CNc1ncnc2ccc(-c3ccccc3CN(C)C)cc12
c1csc(CNc2ncnc3ccc(-c4ccoc4)cc23)c1
COCCn1c(=O)c(C)nc2cnc(Oc3ccc(OC)cc3)nc21
c1cncc(CNc2ncncc2-c2cccnc2)c1
COCCNc1ncnc2ccc(-c3ccoc3)cc12
COc1ccc(-c2nc3cnc(Oc4cccc(Cl)c4)nc3n(C3CC3)c2=O)cc1
